Among the data in PubChem BioAssay (NCI) are growth values, retold here.

Test systems include HT29 colon; SNB-75 CNS; SNB-19 CNS; U251 CNS; PC-3 prostate; SK-MEL-5 melanoma; UACC-62 melanoma; LOX IMVI melanoma; SK-MEL-28 melanoma; SK-MEL-2 melanoma.
Common to all, as to test: NCI-60 one-dose screen, 48 h (100 = growth as untreated, 0 = no growth, -100 = all killed)
What all share (conditions): 10 µM

Compounds without any hit were thinned out: in the full panel of roughly 83,000, 20% have a hit.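 Treatment: one concentration, 48 hours, 96-well format. Scoring: percent growth, with anything below 10 considered active.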 Values without a mark were called inactive. The source made the active and inactive calls.

As to `COc1ccc(-c2ccc(-c3ccc(C(=N)N)cn3)o2)cc1`, the growth is 14.1% in the test with HT29 colon; 61.1% in the test on SNB-75 CNS; 91.5% with SNB-19 CNS; 76.3% in the test with U251 CNS; 68.3% in the test with PC-3 prostate; 72.3% in the test on SK-MEL-5 melanoma. Also, the growth in the test with UACC-62 melanoma was 89.7%; with LOX IMVI melanoma, 61.8%; with SK-MEL-28 melanoma it was 86.5%; in the test on SK-MEL-2 melanoma, 99.5%.

With `COc1ccc(/C=C/C(=O)Nc2ccc(-c3nc4ccc(F)cc4s3)cc2)cc1`, the growth is 101% in the test on HT29 colon; 102% in the test on SNB-75 CNS; 99% with SNB-19 CNS; 95.4% with U251 CNS; 94.6% in the test with PC-3 prostate; 86.8% with SK-MEL-5 melanoma. For the same compound, the growth with UACC-62 melanoma is 99.8%; in the test with LOX IMVI melanoma, 94.7%; in the test with SK-MEL-28 melanoma, 109%; in the test with SK-MEL-2 melanoma it was 117%.

Take `ClCC#CCSc1ncnc2c1ncn2CC#CCCl`: the growth with HT29 colon was 17.7%; in the test with SNB-75 CNS, -57.5% (active); in the test with SNB-19 CNS it was 13.2%; with U251 CNS, 0.284% (active); in the test with PC-3 prostate, 32.3%; in the test with SK-MEL-5 melanoma, 9.62% (active). Further, the growth in the test with UACC-62 melanoma was 19.2%; in the test on LOX IMVI melanoma it was -35.5% (active); in the test on SK-MEL-28 melanoma it was 39.5%; in the test on SK-MEL-2 melanoma it was 41.1%.

With `COc1ccc(-c2ccc3cc(C(=O)Nc4ccc(O)c(C(=O)/C=C/c5cc(OC)c(OC)c(OC)c5)c4)ccc3c2)cc1`, the growth with HT29 colon was 95.3%; in the test on SNB-75 CNS, 94%; with SNB-19 CNS, 96.1%; with U251 CNS, 92.6%; in the test on PC-3 prostate, 65.5%; with SK-MEL-5 melanoma, 72.6%. Also, the growth is 71.1% in the test with UACC-62 melanoma, 81.3% in the test with LOX IMVI melanoma, 106% with SK-MEL-28 melanoma and 99.5% in the test with SK-MEL-2 melanoma.

For the compound `CCC(=O)N1C/C(=C/c2ccc(Cl)cc2)C(=O)/C(=C/c2ccc(Cl)cc2)C1`, the growth with HT29 colon was -72.8% (active); in the test with SNB-75 CNS, 20%; in the test on SNB-19 CNS, -19.3% (active); in the test with U251 CNS, -80.1% (active); in the test with PC-3 prostate, -44.1% (active); with SK-MEL-5 melanoma, -64.1% (active). The growth was -74.8% (active) with UACC-62 melanoma, -85.7% (active) in the test on LOX IMVI melanoma, -74.2% (active) with SK-MEL-28 melanoma and -21.5% (active) with SK-MEL-2 melanoma.

On to `O=C(c1cccs1)c1ccccc1Cc1ccccc1`, for which the growth was 96.6% with HT29 colon; 94.4% with SNB-75 CNS; 90.4% with SNB-19 CNS; 92.5% in the test on U251 CNS; 87.7% in the test with PC-3 prostate; 97.9% with SK-MEL-5 melanoma. For the same compound, the growth in the test with UACC-62 melanoma was 90.1%; in the test with LOX IMVI melanoma, 103%; with SK-MEL-28 melanoma it was 101%; in the test with SK-MEL-2 melanoma it was 96.1%.

Regarding `C=C1c2c(C)nn(-c3ccc(OC)cc3)c2N(C)C23C[C@@H]1C1(C)c4c(C)nn(-c5ccc(OC)cc5)c4N(C)C(C)(C[C@H]12)C3` (stereo not given in full), the growth was 19.4% in the test with HT29 colon; 59.6% in the test on SNB-75 CNS; 46.8% in the test with SNB-19 CNS; 32.1% in the test on U251 CNS; -4.74% (active) in the test on PC-3 prostate; 16.1% in the test with SK-MEL-5 melanoma. Besides, the growth is 26.9% in the test with UACC-62 melanoma, 18.4% in the test on LOX IMVI melanoma, 56.8% in the test with SK-MEL-28 melanoma and 37.2% with SK-MEL-2 melanoma.

`c1ccc2c(c1)oc1c3c(ccc12)NCCC3`: the growth is 95.1% in the test on HT29 colon; 97.1% with SNB-75 CNS; 108% in the test with SNB-19 CNS; 90.7% in the test on U251 CNS; 91.5% in the test on PC-3 prostate; 94.1% in the test on SK-MEL-5 melanoma. For the same compound, the growth was 84.2% with UACC-62 melanoma, 96.6% in the test with LOX IMVI melanoma, 107% with SK-MEL-28 melanoma and 97.5% in the test with SK-MEL-2 melanoma.

Regarding `CCOCC(=O)C(C#N)c1ccc(Cl)c(Cl)c1` (stereo not given), the growth was 104% in the test with HT29 colon; 78.2% in the test on SNB-75 CNS; 107% in the test with SNB-19 CNS; 94.7% with U251 CNS; 87% with PC-3 prostate; 96% in the test with SK-MEL-5 melanoma. The growth was 95.4% in the test on UACC-62 melanoma, 100% with LOX IMVI melanoma, 100% with SK-MEL-28 melanoma and 115% with SK-MEL-2 melanoma.

On to `COc1cc(/C=C2\CCCC3=C2N=C2SC=NN2C3c2cc(OC)c(OC)c(OC)c2)cc(OC)c1OC` (stereo not given), for which the growth is 3.26% (active) in the test with HT29 colon; 19.7% in the test on SNB-75 CNS; 46.4% in the test with SNB-19 CNS; 8.08% (active) with U251 CNS; 66.4% with PC-3 prostate; 16.3% in the test with SK-MEL-5 melanoma. Moreover, the growth with UACC-62 melanoma was -51.7% (active); in the test with LOX IMVI melanoma, -36.9% (active); in the test with SK-MEL-28 melanoma, 42.5%; in the test with SK-MEL-2 melanoma, 89.3%.

Take `COc1cc(Cl)cc(-c2nn(-c3cccc(NC(=O)c4ccc(Cl)c(Cl)c4)c3)cc2-c2ccncc2)c1`: the growth in the test on HT29 colon is 56.4%; with SNB-75 CNS, 50.6%; with SNB-19 CNS, 71.6%; with U251 CNS, 64.1%; in the test with PC-3 prostate, 34%; in the test on SK-MEL-5 melanoma, 78.5%. The growth in the test on UACC-62 melanoma was 75.4%; with LOX IMVI melanoma, 72.8%; with SK-MEL-28 melanoma, 87.7%; with SK-MEL-2 melanoma, 78.4%.

On to `Nc1nc(N=Nc2ccc(O)cc2)cc(=O)[nH]1`, for which the growth in the test with HT29 colon was 123%; in the test with SNB-75 CNS, 119%; with SNB-19 CNS it was 99.5%; in the test with U251 CNS it was 93.6%; in the test on PC-3 prostate, 104%; in the test on SK-MEL-5 melanoma it was 96.6%. The growth in the test with UACC-62 melanoma is 101%; with LOX IMVI melanoma, 93.7%; in the test on SK-MEL-28 melanoma it was 106%; with SK-MEL-2 melanoma, 144%.

Turning to `O=C(Nc1ccncc1)C(=O)c1cn(S(=O)(=O)c2cc(Cl)cc(Cl)c2)c2ccccc12`, the growth with HT29 colon is 42.4%; with SNB-75 CNS, 59.6%; with SNB-19 CNS, 82.4%; in the test on U251 CNS, 58.1%; in the test with PC-3 prostate it was 63.9%; in the test with SK-MEL-5 melanoma, 62.7%. Besides, the growth in the test with UACC-62 melanoma was 57.4%; with LOX IMVI melanoma, 48%; in the test with SK-MEL-28 melanoma it was 78.4%; with SK-MEL-2 melanoma, 61.7%.
